According to PubChem BioAssay (NCATS):
Records with an inconclusive call do not appear. A call without a number means that no potency is given here. The source made the active and inactive calls. Unless noted, the call rests on the fitted dose curve; in most records, active means well fitted curve in the direction sought with a large enough effect; inconclusive means small, poorly fitted or top-dose-only effect, or another doubt; inactive means no such curve, though single readings can be large; an effect the other way counts as inactive or inconclusive.

Assays:
[1] = High Content Imaging Cell-Based qHTS for Inhibitors of the mTORC1 Signaling Pathway in MEF (Tsc2-/-, p53-/-) Cells (AID 2666);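 further: percent of cells scored positive for phospho-rpS6 Ser235/236 immunostaining by imaging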; further: potency means the concentration at half of the fitted maximal effect
Summary of the method: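 Tsc2-/-, p53-/- MEFs (empty-vector stable) grown in DMEM + 10% FBS were exposed to compounds for 24 hrs at 37 degree Celsius, fixed, and stained with Alexa-488 anti-phospho-rpS6 Ser235/236 plus Hoechst. Imaging gave the percentage of positive cells per well.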

[2] = High Content Imaging Cell-Based qHTS for Inhibitors of the mTORC1 Signaling Pathway in MEF Cells (AID 2667); further: potency means the concentration at half of the fitted maximal effect
Summary of the method: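 Tsc2-/-, p53-/- MEFs stably re-expressing WT Tsc2, grown in DMEM + 10% FBS, were treated with compounds for 24 hrs at 37 degree Celsius, fixed, and stained with Alexa-488 phospho-rpS6 Ser235/236 antibody plus Hoechst; results given as % positive cells.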

[3] = Cytometry Cell-Based qHTS for Inhibitors of the mTORC1 Signaling Pathway in MEF cells (AID 2668); further: potency means the concentration at half of the fitted maximal effect
Summary of the method: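 Tsc2-/-, p53-/- MEFs re-expressing WT Tsc2; cpd 24 hrs, 37 degree Celsius; PFA fix, Alexa-488 p-rpS6 (Ser235/236) Ab 2 hrs RT, PI counterstain; Acumen 488nm scan; p-S6/PI ratio → % positive cells; PI count = viability.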

[4] = target: Ubiquitin carboxyl-terminal hydrolase 2 (Homo sapiens) (UniProt O75604); assay: qHTS Validation Assay for Inhibitors of Ubiquitin-specific Protease USP2a Using CHOP2 as the Reporter (AID 463106); further: potency means the concentration at half of the fitted maximal effect
Summary of the method: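 Readout was coupled fluorescence (Ex 485/Em 531 nm), read 60 min after adding 25 nM final Ub-CHOP2 and 25 nM reporter substrate. Beforehand, 10 nM final USP2 core had 30 min at RT with compound in pH 8.0 buffer. Curves were fitted after normalization to NEM and flagged for artifacts using time-zero reads.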

[5] = target: DNA polymerase III PolC-type (Bacillus subtilis (strain 168)) (UniProt P13267); assay: qHTS Validation Assay for the Inhibitors of DNA Replication in Gram-Positive Bacteria (AID 485295); further: potency means the concentration at half of the fitted maximal effect
Summary of the method: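 First, compound is mixed with the reconstituted replication complex and held at room temperature. Next, circular single-stranded M13Gori with nucleotides starts synthesis. Finally, PicoGreen in EDTA halts the reaction and stains double-stranded product for fluorescence reading.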

[6] = target: Tumor susceptibility gene 101 protein (Homo sapiens) (UniProt Q99816); assay: qHTS Validation Assay for Iinhibitors of HIV-1 Budding by Blocking the Interaction of PTAP/TSG101 (AID 485342; calls by dose curve)
Summary of the method: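 Binding of a FITC-tagged PTAP-motif peptide (50 nM) to the Tsg101 binding domain (10 uM) is monitored by fluorescence polarization. Compounds are pin-delivered before peptide addition, and incubation runs 20 min at room temperature.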

[7] = target: Beta-2 adrenergic receptor (Homo sapiens) (UniProt P07550); assay: qHTS validation assay of beta-arrestin-biased ligands of beta2-adrenergic receptor (AID 485366)
Summary of the method: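 Agonist activity is measured as luciferase luminescence downstream of beta-arrestin recruitment to recombinant beta2-AR in Tango cells. Exposure lasts 18 hr at 37 degrees C, and curves are categorized by r2, response size and activity.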

[8] = target: ATP-dependent 6-phosphofructokinase (Trypanosoma brucei brucei) (UniProt O15648); assay: qHTS Validation Assay to Find Inhibitors of T. brucei phosphofructokinase (AID 485368); further: potency means the concentration at half of the fitted maximal effect
Summary of the method: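 Inhibition derived from concentration-response curves of luminescence, ranked by r2, response size and curve class; the underlying reaction used 1.25 nM PFK, 0.1 mM ATP and 0.5 mM F6P, 45 min, room temperature.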

[9] = Cytometric Cell-Based qHTS for Inhibitors of the mTORC1 Signaling Pathway in MEF (Tsc2-/-, p53-/-) Cells (AID 2660);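 further: Tsc2 and p53 null MEFs carrying empty vector with compound for 24 h; percent of cells above a phospho-rpS6 to PI ratio cutoff in each well; series mostly up to about 38 µM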
Summary of the method: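 Readout: Alexa-488 phospho-rpS6 (Ser235/236) intensity divided by PI intensity, thresholded against 7.5 nM rapamycin wells and reported as % positive cells. PI cell count served as the viability measure. Compound exposure was 24 hrs at 37 degree Celsius.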

[10] = qHTS Validation Assay to Find Inhibitors of Chronic Active B-Cell Receptor Signaling (AID 485345; active means well fitted curve in the direction sought with a large enough effect in the main read-out, with a control signal flat, not every such curve was filed as active)
Summary of the method: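 Read-out: ratio of filter-corrected green (IkappaBalpha fusion) to red (native) luciferase signal in doxycycline-induced TMD8 cells after 4 h at 37C. Titration spanned 46 uM–3 nM; Data were normalised to basal cells and 10 uM MG-132 wells.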

[11] = target: ATP-dependent DNA helicase Q1 (Homo sapiens) (UniProt P46063); assay: qHTS Validation Assay for Inhibitors of RecQ-Like Dna Helicase 1 (RECQ1) (AID 2353); further: potency means the concentration at half of the fitted maximal effect
Summary of the method: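 RECQ1T1 50 nM; forked duplex (20 bp + 30-nt ss tails) 200 nM, ATP 2 mM final; pH 8.0, 2 mM MgCl2, 2.5 ug/ml poly(dI-dC); 15 min compound preincubation; discontinuous kinetic read over 2 h at RT.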

[12] = Validation screen for inhibitors of Lassa infection (AID 463096; calls by dose curve; further: potency means the concentration at half of the fitted maximal effect)
[13] = Quantitative high throughput screen for delayed death inhibitors of the malarial parasite plastid, 96 hour incubation (AID 488745); further: nearly all actives have a fitted effect of over 70% in size; further: potency means the concentration at half of the fitted maximal effect
Summary of the method: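 Two-generation (96 h) exposure of luciferase-reporter P. falciparum in erythrocytes, 2% hematocrit, 0.1% parasitemia final, 37 C, 5% CO2, RPMI 1640 with 0.5% Albumax. Growth inhibition scored by reduced luminescence.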

[14] = Quantitative high throughput screen for delayed death inhibitors of the malarial parasite plastid, 48 hour incubation (AID 488752); further: nearly all actives have a fitted effect of over 65% in size; further: potency means the concentration at half of the fitted maximal effect
Summary of the method: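 Cultures: infected erythrocytes at final 2% hematocrit and 0.1% parasitemia in Albumax-supplemented RPMI. Parasites express integrated firefly luciferase. Incubation with compound lasts 48 h before luminescent detection of remaining reporter activity.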

[15] = target: RecQ-like DNA helicase BLM (Homo sapiens) (UniProt P54132); assay: qHTS Validation Assay for Inhibitors of Bloom's syndrome helicase (BLM) (AID 2364); further: potency means the concentration at half of the fitted maximal effect
Summary of the method: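 Forked 20-bp duplex substrate (200 nM, TAMRA/BHQ-2) plus 2 mM ATP added after 15 min compound preincubation with 50 nM enzyme, pH 8.0, poly(dI-dC) 2.5 ug/ml. Strand separation followed by fluorescence (525/598 nm) over 2 h, normalized to enzyme-free and DMSO controls.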

[16] = Validation screen for small molecules that induce DNA re-replication in MCF 10A normal breast cells (AID 463097); further: nearly all actives have a fitted effect of over 60% in size; further: potency means the concentration at half of the fitted maximal effect
Summary of the method: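 Image-based qHTS: normal breast cells are incubated with compound for 48 hr, stained with Hoechst, and scanned for total nuclear fluorescence. Compounds raising the fraction of nuclei with elevated DNA content count as re-replication inducers.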

Chain of RecQ-like DNA helicase BLM (Homo sapiens) (P54132 whole entry, looked up): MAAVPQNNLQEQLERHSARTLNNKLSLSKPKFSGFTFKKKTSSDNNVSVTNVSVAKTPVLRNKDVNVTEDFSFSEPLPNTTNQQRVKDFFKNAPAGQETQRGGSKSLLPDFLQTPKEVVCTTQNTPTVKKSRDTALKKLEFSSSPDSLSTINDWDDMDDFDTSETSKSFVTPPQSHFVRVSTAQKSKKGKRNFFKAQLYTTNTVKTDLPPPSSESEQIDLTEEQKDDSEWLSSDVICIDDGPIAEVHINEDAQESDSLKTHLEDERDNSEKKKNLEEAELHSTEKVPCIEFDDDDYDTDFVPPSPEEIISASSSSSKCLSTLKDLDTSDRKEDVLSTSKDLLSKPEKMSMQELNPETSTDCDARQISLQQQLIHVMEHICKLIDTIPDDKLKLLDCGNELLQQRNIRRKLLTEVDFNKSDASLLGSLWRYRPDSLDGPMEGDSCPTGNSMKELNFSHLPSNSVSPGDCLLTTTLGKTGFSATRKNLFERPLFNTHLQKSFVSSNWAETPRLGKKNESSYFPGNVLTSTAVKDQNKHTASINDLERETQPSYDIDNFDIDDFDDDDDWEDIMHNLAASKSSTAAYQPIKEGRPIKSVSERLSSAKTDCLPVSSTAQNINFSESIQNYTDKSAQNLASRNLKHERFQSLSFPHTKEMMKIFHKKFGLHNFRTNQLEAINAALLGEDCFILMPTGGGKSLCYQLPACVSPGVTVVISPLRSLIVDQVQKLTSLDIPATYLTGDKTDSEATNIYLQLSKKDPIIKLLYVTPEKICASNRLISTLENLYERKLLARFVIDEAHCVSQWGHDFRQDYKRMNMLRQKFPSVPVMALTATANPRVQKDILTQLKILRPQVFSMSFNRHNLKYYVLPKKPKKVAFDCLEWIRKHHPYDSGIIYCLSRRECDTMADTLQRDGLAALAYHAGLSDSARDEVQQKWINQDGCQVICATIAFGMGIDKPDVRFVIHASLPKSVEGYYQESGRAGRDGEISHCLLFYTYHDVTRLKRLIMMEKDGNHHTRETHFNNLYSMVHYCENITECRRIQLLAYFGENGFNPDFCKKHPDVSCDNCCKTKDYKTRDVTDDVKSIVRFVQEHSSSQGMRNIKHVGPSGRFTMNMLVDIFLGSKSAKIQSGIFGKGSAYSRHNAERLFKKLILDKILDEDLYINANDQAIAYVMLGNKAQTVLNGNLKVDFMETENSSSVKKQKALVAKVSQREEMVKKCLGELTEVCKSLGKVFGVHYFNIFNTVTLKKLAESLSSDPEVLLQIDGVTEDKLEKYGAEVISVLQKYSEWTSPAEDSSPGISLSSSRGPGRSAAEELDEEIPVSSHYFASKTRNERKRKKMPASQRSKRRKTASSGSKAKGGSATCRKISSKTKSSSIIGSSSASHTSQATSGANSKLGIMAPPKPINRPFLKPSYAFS
Chain of ATP-dependent DNA helicase Q1 (Homo sapiens) (P46063 whole entry, looked up): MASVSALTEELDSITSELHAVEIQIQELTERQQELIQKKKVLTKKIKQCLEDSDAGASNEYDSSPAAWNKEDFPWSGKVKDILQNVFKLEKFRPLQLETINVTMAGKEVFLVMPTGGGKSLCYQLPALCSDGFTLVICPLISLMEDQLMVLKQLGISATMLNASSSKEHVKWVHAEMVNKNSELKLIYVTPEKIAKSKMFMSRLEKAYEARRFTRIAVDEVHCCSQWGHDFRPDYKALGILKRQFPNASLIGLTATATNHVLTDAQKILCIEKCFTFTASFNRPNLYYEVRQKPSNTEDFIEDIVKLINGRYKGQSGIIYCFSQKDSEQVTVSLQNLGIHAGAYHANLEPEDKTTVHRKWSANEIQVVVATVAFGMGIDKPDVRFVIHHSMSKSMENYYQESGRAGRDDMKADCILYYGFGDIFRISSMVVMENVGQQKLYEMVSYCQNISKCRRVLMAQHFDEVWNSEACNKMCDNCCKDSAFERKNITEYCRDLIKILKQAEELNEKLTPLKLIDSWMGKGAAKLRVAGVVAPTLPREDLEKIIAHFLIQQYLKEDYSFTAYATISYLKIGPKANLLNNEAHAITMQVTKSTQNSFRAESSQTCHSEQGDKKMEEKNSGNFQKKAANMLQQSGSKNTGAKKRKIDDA
Chain of Tumor susceptibility gene 101 protein (Homo sapiens) (Q99816 whole entry, looked up, the tested form may be a part): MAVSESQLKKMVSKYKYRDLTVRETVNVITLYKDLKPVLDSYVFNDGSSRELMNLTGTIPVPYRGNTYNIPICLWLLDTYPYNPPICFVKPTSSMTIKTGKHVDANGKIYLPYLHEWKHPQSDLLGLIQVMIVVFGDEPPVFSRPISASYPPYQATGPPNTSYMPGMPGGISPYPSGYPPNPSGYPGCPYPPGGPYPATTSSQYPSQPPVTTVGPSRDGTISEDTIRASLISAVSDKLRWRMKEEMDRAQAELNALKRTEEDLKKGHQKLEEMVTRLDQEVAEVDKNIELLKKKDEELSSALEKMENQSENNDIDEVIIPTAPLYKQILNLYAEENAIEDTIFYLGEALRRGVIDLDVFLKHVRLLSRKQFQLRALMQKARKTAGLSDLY
Chain of ATP-dependent 6-phosphofructokinase (Trypanosoma brucei brucei) (O15648 whole entry, looked up): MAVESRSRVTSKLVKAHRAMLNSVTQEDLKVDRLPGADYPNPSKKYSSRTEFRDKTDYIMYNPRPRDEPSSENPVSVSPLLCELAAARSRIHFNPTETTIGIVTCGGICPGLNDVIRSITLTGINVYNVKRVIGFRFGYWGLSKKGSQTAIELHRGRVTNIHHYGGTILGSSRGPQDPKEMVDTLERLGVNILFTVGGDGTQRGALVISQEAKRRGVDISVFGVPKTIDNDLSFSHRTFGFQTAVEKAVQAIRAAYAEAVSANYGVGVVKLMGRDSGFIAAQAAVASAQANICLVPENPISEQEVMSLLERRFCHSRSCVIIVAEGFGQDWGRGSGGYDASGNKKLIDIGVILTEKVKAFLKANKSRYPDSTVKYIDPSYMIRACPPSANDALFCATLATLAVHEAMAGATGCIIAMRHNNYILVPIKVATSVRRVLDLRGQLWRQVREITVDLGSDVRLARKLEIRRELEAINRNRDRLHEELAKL
Chain of Beta-2 adrenergic receptor (Homo sapiens) (P07550 whole entry, looked up): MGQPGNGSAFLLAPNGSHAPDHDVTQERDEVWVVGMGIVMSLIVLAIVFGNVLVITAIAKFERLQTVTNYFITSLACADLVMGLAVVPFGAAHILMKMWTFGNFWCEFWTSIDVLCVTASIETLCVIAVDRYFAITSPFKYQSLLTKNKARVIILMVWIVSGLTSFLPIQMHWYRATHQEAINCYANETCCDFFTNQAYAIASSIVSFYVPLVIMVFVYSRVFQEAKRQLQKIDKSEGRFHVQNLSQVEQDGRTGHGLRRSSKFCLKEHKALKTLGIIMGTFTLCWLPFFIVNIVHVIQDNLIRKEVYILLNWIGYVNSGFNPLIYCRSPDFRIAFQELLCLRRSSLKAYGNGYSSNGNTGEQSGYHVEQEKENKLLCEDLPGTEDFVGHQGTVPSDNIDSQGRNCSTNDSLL
Chain of DNA polymerase III PolC-type (Bacillus subtilis (strain 168)) (P13267 whole entry, looked up): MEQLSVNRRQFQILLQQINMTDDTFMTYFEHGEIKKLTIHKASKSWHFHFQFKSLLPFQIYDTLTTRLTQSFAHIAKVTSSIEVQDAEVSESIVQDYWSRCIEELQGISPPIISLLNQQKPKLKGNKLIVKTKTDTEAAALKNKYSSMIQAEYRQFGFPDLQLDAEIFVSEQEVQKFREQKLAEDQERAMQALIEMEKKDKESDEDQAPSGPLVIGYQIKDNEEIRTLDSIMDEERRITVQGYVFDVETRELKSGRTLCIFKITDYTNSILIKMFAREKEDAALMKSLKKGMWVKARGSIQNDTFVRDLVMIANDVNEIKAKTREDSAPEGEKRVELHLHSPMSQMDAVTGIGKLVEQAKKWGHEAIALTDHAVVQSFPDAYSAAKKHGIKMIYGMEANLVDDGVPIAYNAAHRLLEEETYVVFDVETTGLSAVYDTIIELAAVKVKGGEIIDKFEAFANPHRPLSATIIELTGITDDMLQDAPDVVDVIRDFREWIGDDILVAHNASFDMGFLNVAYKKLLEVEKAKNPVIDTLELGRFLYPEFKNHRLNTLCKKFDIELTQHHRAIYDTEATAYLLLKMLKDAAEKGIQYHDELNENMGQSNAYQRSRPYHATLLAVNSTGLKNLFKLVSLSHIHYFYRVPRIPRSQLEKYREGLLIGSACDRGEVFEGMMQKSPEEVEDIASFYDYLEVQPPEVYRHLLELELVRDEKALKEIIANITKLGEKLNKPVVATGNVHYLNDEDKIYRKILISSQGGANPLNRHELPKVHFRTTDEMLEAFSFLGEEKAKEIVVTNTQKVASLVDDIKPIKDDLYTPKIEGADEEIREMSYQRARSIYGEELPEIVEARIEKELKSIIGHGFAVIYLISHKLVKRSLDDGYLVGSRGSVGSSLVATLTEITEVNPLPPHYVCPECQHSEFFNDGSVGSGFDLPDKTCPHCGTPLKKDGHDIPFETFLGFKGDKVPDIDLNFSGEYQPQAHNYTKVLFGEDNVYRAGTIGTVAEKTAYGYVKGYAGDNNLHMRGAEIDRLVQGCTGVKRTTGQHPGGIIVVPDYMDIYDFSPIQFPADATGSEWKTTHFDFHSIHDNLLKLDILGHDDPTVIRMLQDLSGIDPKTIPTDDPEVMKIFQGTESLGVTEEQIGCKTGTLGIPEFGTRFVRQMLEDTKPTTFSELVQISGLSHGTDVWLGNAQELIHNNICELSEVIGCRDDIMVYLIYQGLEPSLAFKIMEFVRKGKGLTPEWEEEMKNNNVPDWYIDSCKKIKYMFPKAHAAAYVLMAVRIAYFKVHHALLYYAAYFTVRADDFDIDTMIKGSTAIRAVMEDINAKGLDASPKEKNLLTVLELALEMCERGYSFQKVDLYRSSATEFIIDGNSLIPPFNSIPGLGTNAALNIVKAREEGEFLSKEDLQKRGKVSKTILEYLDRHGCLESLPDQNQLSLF

Structure (SMILES)	Potency [1]	Potency [2]	Potency [3]	Potency [4]	Potency [5]	outcome [6]	outcome [7]	Potency [8]	Potency [9]	Potency [10]	Potency [11]	Potency [12]	Potency [13]	Potency [14]	Potency [15]	Potency [16]
CC(C)(O)[C@@H]1C2OC(=O)[C@@H]1[C@]1(O)C[C@H]3O[C@]34C(=O)O[C@H]2[C@]14C (tested in a mixture with another compound)	inactive	inactive	inactive	inactive	inactive	inactive	inactive	inactive								
N#C/C(=C/c1ccc(O)c(O)c1)C(N)=S	inactive	inactive	inactive	inactive	inactive	inactive	inactive		inactive	inactive						
C[C@@H]1O[C@@H](O[C@H]2C[C@@H](O)[C@]3(CO)[C@@H]4C(CC[C@]3(O)C2)[C@@]2(O)CC[C@H]([C@@H]3COC(=O)C3)[C@@]2(C)C[C@H]4O)[C@H](O)[C@H](O)[C@H]1O (stereo partly specified)	inactive	inactive		inactive	inactive	inactive	inactive	inactive	inactive							
NC(=O)CI	inactive	inactive	inactive	inactive	inactive	inactive	inactive	19 µM (active)			inactive	inactive	inactive	inactive		
CCCn1c(=O)c2[nH]c(C3CCCC3)nc2n(CCCOC(=O)c2ccc(S(=O)(=O)F)cc2)c1=O	inactive	inactive		inactive	inactive	inactive	inactive		inactive		inactive	inactive		inactive		
CCNC(=O)[C@H]1O[C@@H](n2cnc3c(N)ncnc32)[C@H](O)[C@@H]1O	inactive	inactive		inactive	inactive	inactive	inactive	inactive	inactive							
CCCN1CCc2cc(O)cc3c2[C@H]1Cc1ccc(O)c(O)c1-3				inactive	inactive	inactive	inactive	3.01 µM (active)								
NC(Cc1cc(O)c(O)cc1O)C(=O)O (stereo unspecified)	inactive	inactive		0.656 µM (active)	4.74 µM (active)	inactive	inactive				1.41 µM (active)		inactive	inactive	3.16 µM (active)	inactive
CCCCCCCCCCCCCC(=O)O[C@@H]1[C@@H](C)[C@@]2(O)[C@@H](C=C(CO)C[C@@]3(O)C(=O)C(C)=C[C@@H]23)C2C(C)(C)[C@@]21OC(C)=O (stereo partly specified)				inactive	inactive		inactive				inactive		11.7 µM (active)			
CCS(=O)(=O)Nc1cccc(C(=C2CCCCC2)c2cnc[nH]2)c1	inactive	inactive		inactive	inactive	inactive	inactive	inactive	inactive	inactive	inactive	inactive				inactive
CC(=O)c1c(O)c(C)c(O)c(Cc2c(O)c3c(c(C(=O)/C=C/c4ccccc4)c2O)OC(C)(C)C=C3)c1O	inactive	inactive	inactive	inactive	18.9 µM (active)		inactive							14.7 µM (active)		
COc1ccc2c(c1)/C(=C/c1cnc[nH]1)C(=O)N2				inactive	inactive	inactive	inactive	inactive			inactive	inactive			inactive	
CCCN1CCc2cccc3c2[C@H]1Cc1ccc(O)c(O)c1-3	inactive	inactive		inactive	inactive		inactive	12 µM (active)	inactive							
CC(C)(C)c1cc(C=C(C#N)C#N)cc(C(C)(C)C)c1O	inactive	2.33 µM (active)		inactive	inactive		inactive				inactive	2.51 µM (active)	1.85 µM (active)	1.47 µM (active)		0.158 µM (active)
C=CCN1C[C@@H](C)N([C@H](c2ccc(C(=O)N(CC)CC)cc2)c2cccc(OC)c2)C[C@@H]1C	inactive	inactive	inactive	inactive	inactive	inactive	inactive				inactive	inactive	4.65 µM (active)	5.22 µM (active)		inactive
Ic1ccccc1CNC1C2CCN(CC2)C1C(c1ccccc1)c1ccccc1 (stereo unspecified)	16.5 µM (active)	6.56 µM (active)	6.56 µM (active)	inactive	inactive	inactive	inactive	inactive			inactive				inactive	17.8 µM (active)
N=C(N)c1ccc(CS(=O)(=O)F)cc1	inactive	inactive	inactive	inactive	inactive		inactive	inactive	inactive	inactive						
N[C@@H](Cn1ccc(=O)[nH]c1=O)C(=O)O	inactive	inactive	inactive	inactive	inactive	inactive	inactive	inactive	inactive	inactive						
C[C@H](N)Cc1cccc(C(F)(F)F)c1	inactive	inactive	inactive	inactive	inactive	inactive	inactive	inactive		inactive						
